HCMV antiviral – inhibitors of human cytomegalovirus; activity change, negative = inhibition, % at 57.5 µM; AID 1259415; HFF cells, HCMV-luciferase reporter, 72 h; active compounds read low; actives 4.5% (n = 410,000); in the data active means activity change below about -60%; inconclusive means no clear call, values can overlap the other calls; inactive means above about -39%
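HFF cells seeded 16 h at 37C, treated with compounds, infected with luciferase-reporter HCMV at MOI 1 PFU/cell; luciferase read at 72 h post infection, normalized to buffer-only and Salinomycin controls.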
MARV entry inh – Marburg virus entry inhibition; Potency, µM (doses to about 37.8 µM), hits mostly inhibitors; AID 540276; actives 1.8% (n = 300,000); Marburg virus pseudotyped entry inhibition, cell reporter; calls by dose curve; tested in HEK293 cells
HCV inhibitor – HCV inhibition | AID 651820 | actives 3.4% (n = 340,000) | Huh7.5.1 HCVcc-Cre infection, luciferase reporter, 44 h | Potency, µM (series often up to 41.8 µM), hits mostly inhibitors
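1,000 cells/well; 4 h culture; + compound; + HCVcc-Cre (~0.5 moi); 44 h; luciferase substrate, RT 15 min; read 15 sec.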
Pf growth 48h – P. falciparum growth inhibition at 48 hours (one generation); Potency, µM (doses to about 28.7 µM), actives largely listed as inhibitors; actives 5.9% (n = 310,000); P. falciparum luciferase growth in erythrocytes, 48 h
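Luminescence readout; reporter = integrated firefly luciferase in P. falciparum. RBC culture at 2% hematocrit, 0.1% parasitemia final, 37 C/5% CO2; decreased signal taken as growth inhibition.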
LASV entry inh – blocks Lassa virus binding to or entry into cells. Lassa virus pseudotype entry inhibition, cell reporter. actives 1.2% (n = 300,000). AID 540256. Potency, µM (top dose mostly 37.9 µM), most hits filed as inhibitors; calls by dose curve; tested in HEK293 cells; further: nearly all actives have a fitted effect of over 50% in size
Pf growth 96h – P. falciparum growth inhibition at 96 hours | P. falciparum luciferase reporter growth, 96 h | Potency, µM (titrated, usually from 28.7 µM), most hits filed as inhibitors | actives 6.9% (n = 320,000) | AID 504834
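Parasite growth measured via integrated firefly luciferase reporter in P. falciparum. Infected erythrocytes at 2% hematocrit, 0.05% parasitemia final were treated 96 hours at 37 C under 5% CO2, and luminescence was read.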
Numbers stand for hits; 0 = inactive; ? = inconclusive; - = no result shown; [ ] = dose if it differs, or a comment. In the library only some 14% were active in any assay of this set; here they are far more common. Unless noted, the call rests on the fitted dose curve; in most records, active means well fitted inhibition curve with a large enough effect; inconclusive means small, poorly fitted or top-dose-only effect, or another doubt; inactive means no such curve, though single readings can be large or run the other way.

SMILES	HCMV antiviral	MARV entry inh	HCV inhibitor	Pf growth 48h	LASV entry inh	Pf growth 96h
Cc1nc2c(c(SCC(=O)Nc3ccccc3C(F)(F)F)n1)CCC2	?	0	-	-	?	-
O=C(COC(=O)C1CC(O)CN1S(=O)(=O)c1ccc(Cl)cc1)c1ccccc1Cl (stereo unspecified)	0	0	0	0	0	0
CCN(CC)c1ccc(/C=C/c2ccc3ccc(OC)cc3[n+]2CC)cc1	-97	-	2.2µM	1.9µM	-	0
COc1cccc(CN2CCN(Cc3cc4ccccc4o3)CC2CCO)c1 (stereo unspecified)	0	?	0	0	?	0
CC(=O)Nc1ccccc1C(=O)C(=O)Nc1ccccc1	0	?	0	0	0	7.4µM
COc1cc(CCC(=O)OCc2ccccc2C#N)cc(OC)c1OC	0	0	0	0	0	0
C=CC[n+]1c(/C=C2\C=Cc3cc(C)ccc3N2CC)ccc2ccccc21	-102	4.1µM	2.5µM	13µM	7.3µM	?
COc1ccc(C(=O)Nc2ccccc2-c2nc3ccccc3s2)c(OC)c1	0	-	-	-	0	-
COc1ccc(CNC(=O)c2sc(=O)n(Cc3ccc(C)cc3)c2C)cc1	0	-	-	-	-	-
CCCCCCCC(=O)Nc1ccc(C(=O)N/N=C/c2cccc([N+](=O)[O-])c2)cc1	-69	?	?	0	?	?
O=C1CN(C(=O)COC(=O)c2ccccc2Br)c2ccccc2N1	0	0	?	0	0	0
COc1cccc(-c2cc(NC=O)c3ncc(-c4ccc(C(C)=O)cc4)n3c2)c1	-64.4	-	-	-	-	-
Cc1nc(C(=O)NCCO)cc2c1[nH]c1ccccc12	0	-	11µM	0[0.00184 µM]	-	0
CN(C)C(CNC(=O)c1cc(S(=O)(=O)N2CCOCC2)ccc1Cl)c1cccs1 (stereo unspecified)	0	-	0	-	-	-
O=C(Nc1ccccc1)OCCOc1ccc(Br)cc1	0	-	?	0	-	0
CC1(C(=O)NS(=O)(=O)c2cccc(Cl)c2)CCN1C(=O)Cc1ccc(-c2ccccc2)cc1 (stereo unspecified)	0	-	-	-	-	-
Cc1ccc(N2CCN(C(=O)c3c(C)oc4ncn(CC(C)C)c(=O)c34)CC2)c(C)c1	0	-	-	-	0	-
c1cnc(-c2noc(CN3CCN(C4CCCC4)CC3)n2)cn1	0	0	0	0	0	0
CCOC(=O)C1CCCN(c2c(Nc3cc(C)cc(C)c3)c(=O)c2=O)C1 (stereo unspecified)	0	0	0	-	-	9.3µM
COc1cc(Nc2ccn3nc(-c4ccc(F)cc4)cc3n2)cc(OC)c1OC	0	-	-	-	-	-
Cc1cc(C(=O)Nc2cccc(S(=O)(=O)N3CCOCC3)c2)c2ccccc2n1	0	-	?	-	-	-
CCOC(=O)C1=C(O)/C(=C\c2ccc(CNC(=O)C(=O)Nc3ccccc3)o2)N=C1C	-74	0	0	0	0	-
CC1CCCCC1NC(=O)CN1c2cccc3cccc(c23)S1(=O)=O (stereo unspecified)	0	0	0	?	0	?
CC1CCCC(C)N1CCCNC(=O)C1CCCN(c2ncnc3c2nc2n3CCCCC2)C1 (stereo unspecified)	0	?	0	?	?	0
COc1ccc(C2=NCC(=O)N(CC(=O)NCc3ccco3)c3sc4c(c32)CCCC4)cc1	0	?	?	?	0	0[5.75 µM]
SMILES	HCMV antiviral	MARV entry inh	HCV inhibitor	Pf growth 48h	LASV entry inh	Pf growth 96h
Cc1ccc(S(=O)(=O)N/N=C\c2cc([N+](=O)[O-])ccc2Cl)cc1	-89.9	?	0	0	?	0
COc1cccc(N(C(=O)Cn2nnc(-c3ccc(Cl)cc3)n2)C(C(=O)NCC2CCCO2)c2ccc(C)cc2)c1 (stereo unspecified)	0	-	0	0	-	?
Cc1nn(S(=O)(=O)c2ccc(C(C)C)cc2)c(C)c1S(=O)(=O)N1CCCCC1	0	-	-	-	0	-
CC1(C(=O)NS(=O)(=O)c2ccc(Cl)s2)CCN1C(=O)C1(c2ccc(Cl)cc2)CC1 (stereo unspecified)	0	-	-	-	-	-
Cc1c(-c2ccc(O)cc2)nc2nc(-c3ccccc3)c(-c3ccccc3)nn12	-	-	-	0.415µM	-	2.08µM
COCCCNc1nc2cc(OC)c(OC)cc2c2nc(-c3ccccc3)nn12	0	0	0	0.29µM	-	0
O=C(O)C1C2CCC(C2)C1C(=O)N1CCCC1 (stereo unspecified)	0	0	0	0	0	0
O=C(NCc1ccccc1)c1ccc(CN2CCOCC2)cc1	0	0	0	0	0	0
CC(=O)N(c1ccc(Cl)cc1)c1c[nH]c2ccccc12	0	?	0	11.7µM	0	6.57µM
CCOC(=O)c1sc(N2C(=O)c3oc4ccccc4c(=O)c3C2c2ccc(C(C)(C)C)cc2)nc1C (stereo unspecified)	0	0	-	-	0	-
CCOC(=O)c1oc2nc(CC(C)C)c3c(c2c1N)CCC3	0	0	?	?	0	7.4µM
COc1cc(/C=C(/C#N)c2nc3ccccc3[nH]2)ccc1Oc1ncccc1[N+](=O)[O-]	?	0	2.51µM	14.7µM	?	?
CCOC(=O)c1sc2nccc(N(C)C)c2c1N=CNOCc1ccccc1	0	0	7.9µM	-	?	?
COc1ccc(CCNC(=O)CCCCCNc2nc(=S)[nH]c3ccccc23)cc1OC	0	?	11.2µM	?	?	10.4µM
CCc1cc2c(=O)[nH]c(-c3ccccn3)nc2s1	-101	6.3µM	?	?	5.6µM	3.3µM
Cc1cc(C(=O)COC(=O)C2=COCCO2)c(C)n1-c1ccccc1	?	5.62µM	?	-	2.24µM	-
O=C(CCc1nc2ccccc2c(=O)[nH]1)N1CCN(c2ccccc2Cl)CC1	0	-	11µM	-	-	-
Cc1nnc2nc(N)[nH]n2c1=O	0	-	-	-	-	-
COC(=O)C(CC(C)C)NC(=O)/C=C/c1ccc(Cl)cc1 (stereo unspecified)	0	0	0	?	0	0[5.75 µM]
C[C@H]1CCC/C=C/[C@@H]2C[C@H](O)C[C@H]2[C@@H](O)/C=C/C(=O)O1	-76	0.28µM	?	-	0.4µM	-
O=C(NCc1ccc(F)c(F)c1)C1CCC(=O)N(CCc2ccccc2)C1 (stereo unspecified)	0	-	0	0	-	?
CC(=O)n1cc([C@@H]2C=C(C(=O)O)O[C@H](OCc3ccc(CO)cc3)C2)c2ccccc21	0	-	0	0	-	0
Cc1[nH]c(N=Nc2ccccc2)nc1N=Nc1ccccc1	0	?	13µM	3.7µM	?	9.3µM
CC1CN(S(=O)(=O)c2cccc(-c3cn4cccnc4n3)c2)CC(C)O1 (stereo unspecified)	-	0	-	7.38µM	-	0
Cc1ccc(C(=O)Nc2ccc(Cl)cn2)cc1	0	7.3µM	?	0	?	0
O=C(Nc1nncs1)C1CC(=O)N(CCc2ccc(F)cc2)C1 (stereo unspecified)	-66.0	0	0	0	0	0

From PubChem BioAssay
